This is an account of results in PubChem BioAssay.

Test [1] can be described thus: antimalarial activity against Dd2 strain (AID 2302;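 active = growth inhibition above 50% at the single 2 µM test dose, taken to imply half-maximal potency below 2 µM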;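 also: 0% = DMSO untreated growth and 100% = chloroquine plus artemisinin killed control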). The conditions noted are these: P. falciparum Dd2 in RBCs, LDH growth readout, 72 h; at 2 µM; hits give high values.
Test [2] is described as follows: human hepatoma cell viability loss – ATP luminescence, cytotoxicity control for P. falciparum antimalarial project, primary screen (AID 2303;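 active = inhibition above 50%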;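 also: 0% = DMSO wells and 100% = digitonin-killed cells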). As to conditions: HepG2 viability, 24-48 h, at 10 µM, hits give high values.
Test [3] concerns the target L-lactate dehydrogenase (Plasmodium falciparum (isolate CDC / Honduras)) (UniProt Q27743). As to the kind of experiment: PfLDH activity inhibition – cell lysate, 3D7 strain, counter-screen for P. falciparum growth inhibition project (AID 2304).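 Also: 0% = vehicle and 100% = reference inhibitor.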 The conditions noted are these: P. falciparum 3D7 crude extract, LDH APAD/NBT absorbance; at 2 µM; hits give high values. On the technique in general: A counterscreen serves to expose hits that act by an unwanted route or on another target.

Test [4] is described as follows: inhibition of 3D7 malaria parasite growth – strain 3D7 (AID 2306).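 Also: 0% = DMSO wells and 100% = chloroquine plus artemisinin control wells.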 As to conditions: P. falciparum 3D7 erythrocytic growth, LDH absorbance, 72 h; at 2 µM; hits give high values.
In test [5] the target is Calcium-dependent protein kinase 1 (Plasmodium falciparum (isolate 3D7)) (UniProt P62344). Description: PfCDPK1 kinase inhibitors, biochemical, TCAMS library (AID 1159585; cut-off not given, nearly all actives have IC50 up to about 0.98 µM;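 also: inhibitors leave more ATP so luminescence rises with inhibition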). The conditions noted are these: recombinant PfCDPK1, Kinase-Glo ATP depletion luminescence.
Chain of Calcium-dependent protein kinase 1 (Plasmodium falciparum (isolate 3D7)) (P62344 whole entry, looked up): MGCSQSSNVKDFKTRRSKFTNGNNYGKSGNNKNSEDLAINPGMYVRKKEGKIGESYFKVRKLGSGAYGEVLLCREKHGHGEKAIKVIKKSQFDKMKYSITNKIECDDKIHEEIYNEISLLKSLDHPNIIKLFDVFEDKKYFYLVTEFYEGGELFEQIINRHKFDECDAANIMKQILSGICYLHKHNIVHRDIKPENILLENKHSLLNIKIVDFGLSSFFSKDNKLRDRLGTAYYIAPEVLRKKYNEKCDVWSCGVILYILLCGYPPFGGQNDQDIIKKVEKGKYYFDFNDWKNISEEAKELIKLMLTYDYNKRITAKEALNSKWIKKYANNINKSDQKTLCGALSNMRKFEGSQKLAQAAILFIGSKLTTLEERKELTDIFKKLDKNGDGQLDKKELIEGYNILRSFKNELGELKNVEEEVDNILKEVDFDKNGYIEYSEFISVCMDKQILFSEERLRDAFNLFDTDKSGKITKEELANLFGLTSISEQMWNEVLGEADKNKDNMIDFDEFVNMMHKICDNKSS
The target of test [6] is Plasmodium falciparum protein kinase 6 (PK6, PF3D7_1337100) (UniProt Q8IDW1). As to the kind of experiment: PfPK6 kinase inhibitors, biochemical, TCAMS library (AID 1159586). As to conditions: recombinant PfPK6, Kinase-Glo ATP depletion luminescence.
Chain of Plasmodium falciparum protein kinase 6 (PK6, PF3D7_1337100) (Q8IDW1 1-305): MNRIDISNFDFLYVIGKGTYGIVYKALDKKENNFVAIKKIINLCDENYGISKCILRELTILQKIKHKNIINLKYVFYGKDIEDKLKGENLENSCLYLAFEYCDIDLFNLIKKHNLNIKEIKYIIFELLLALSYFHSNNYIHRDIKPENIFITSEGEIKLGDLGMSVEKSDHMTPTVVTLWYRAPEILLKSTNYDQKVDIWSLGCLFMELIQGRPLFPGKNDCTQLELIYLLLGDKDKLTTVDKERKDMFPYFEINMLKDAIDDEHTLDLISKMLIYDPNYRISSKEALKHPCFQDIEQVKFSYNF
Test [7] concerns the target Protein kinase 7 (PK7), Plasmodium falciparum 3D7 (PF3D7_0213400) (UniProt Q7YTF7). As to the kind of experiment: inhibition of Plasmodium PK7 catalytic activity – biochemical, TCAMS antimalarial set, Kinase-Glo luminescence (AID 1159587). As to conditions: recombinant PfPK7, Kinase-Glo ATP depletion luminescence. (In general: In Kinase-Glo more light means more ATP remaining.)

For test [8], the target named is Calcium-dependent protein kinase 4 (Plasmodium falciparum (isolate 3D7)) (UniProt Q8IBS5). Description: PfCDPK4 kinase inhibitors, biochemical, TCAMS library (AID 1159588; cut-off not given, nearly all actives have IC50 up to about 0.91 µM). As to conditions: recombinant PfCDPK4, Kinase-Glo ATP depletion luminescence.
Chain of Calcium-dependent protein kinase 4 (Plasmodium falciparum (isolate 3D7)) (Q8IBS5 whole entry, looked up): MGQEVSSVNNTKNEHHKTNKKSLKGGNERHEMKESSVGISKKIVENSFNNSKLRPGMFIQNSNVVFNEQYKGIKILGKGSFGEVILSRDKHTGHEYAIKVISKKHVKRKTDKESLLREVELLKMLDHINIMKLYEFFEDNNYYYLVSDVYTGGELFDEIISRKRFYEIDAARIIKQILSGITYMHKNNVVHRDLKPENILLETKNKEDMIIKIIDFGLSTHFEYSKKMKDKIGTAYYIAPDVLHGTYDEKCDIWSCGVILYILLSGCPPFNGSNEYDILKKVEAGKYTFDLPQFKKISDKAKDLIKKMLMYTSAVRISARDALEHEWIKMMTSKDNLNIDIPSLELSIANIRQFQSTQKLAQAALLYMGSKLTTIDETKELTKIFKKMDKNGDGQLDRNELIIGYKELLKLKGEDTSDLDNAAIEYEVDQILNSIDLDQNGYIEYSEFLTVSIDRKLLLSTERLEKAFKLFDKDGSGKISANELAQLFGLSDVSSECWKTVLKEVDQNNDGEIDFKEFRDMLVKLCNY

A number with no mark means an inactive call. For some of these results: Results with a measured potency or affinity are listed apart. Activity calls are given as the source filed them. Unless noted, no rule for the calls is given here.

Chain of L-lactate dehydrogenase (Plasmodium falciparum (isolate CDC / Honduras)) (Q27743 whole entry, looked up): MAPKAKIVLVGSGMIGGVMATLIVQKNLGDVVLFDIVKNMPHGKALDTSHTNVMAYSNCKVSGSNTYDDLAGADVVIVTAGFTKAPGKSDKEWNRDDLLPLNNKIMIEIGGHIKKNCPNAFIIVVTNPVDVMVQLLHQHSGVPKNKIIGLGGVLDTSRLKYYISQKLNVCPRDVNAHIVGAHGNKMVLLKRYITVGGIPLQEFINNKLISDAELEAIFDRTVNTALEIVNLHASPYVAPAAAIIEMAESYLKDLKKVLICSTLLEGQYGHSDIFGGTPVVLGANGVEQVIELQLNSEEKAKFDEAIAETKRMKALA
Chain of Protein kinase 7 (PK7), Plasmodium falciparum 3D7 (PF3D7_0213400) (Q7YTF7 1-343): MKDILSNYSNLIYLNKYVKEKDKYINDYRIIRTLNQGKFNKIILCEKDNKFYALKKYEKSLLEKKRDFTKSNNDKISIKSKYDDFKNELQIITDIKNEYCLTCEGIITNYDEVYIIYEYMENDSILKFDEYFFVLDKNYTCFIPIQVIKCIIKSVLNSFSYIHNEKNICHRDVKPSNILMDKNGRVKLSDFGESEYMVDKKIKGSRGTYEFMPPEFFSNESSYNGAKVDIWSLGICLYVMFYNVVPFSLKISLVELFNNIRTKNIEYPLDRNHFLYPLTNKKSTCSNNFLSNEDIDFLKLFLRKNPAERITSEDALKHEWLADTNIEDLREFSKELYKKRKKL

The term inhibition denotes the relative decrease from the control value, in per cent. For the compound `Cc1onc(-c2ccccc2)c1C(=O)Nc1nc(-c2ccccn2)nc2ccsc12`, the growth inhibition in test [1] is 78% (active); in test [4] it was 97% (active). Besides, the inhibition in test [2] was 23%; in test [3], -4%. Further, the result in test [5], in test [6], in test [7] and in test [8] was inactive.
On to `CCCC(=O)Nc1ccc(OCCN(Cc2ccccc2OC(F)(F)F)c2ccc(C(F)(F)F)c(C#N)c2)cc1`, for which the growth inhibition in test [1] is 97% (active); in test [4], 85% (active). For the same compound, the inhibition in test [2] is -11%; in test [3], -1%. Also, the result in test [5], in test [6], in test [7] and in test [8] was inactive.
Regarding `CCCc1cc(Cc2cnc(N)nc2N)cc(CCC)c1OCCCCCC(=O)OCC`, the growth inhibition was -3% in test [1] and 95% (active) in test [4]. For the same compound, the figures for the inhibition in test [2] and in test [3] were 12% and -1%, respectively. The result in test [5], in test [6], in test [7] and in test [8] was inactive.
In the case of `CCCc1ccc(C2CCN(CCCCNC(=O)c3ccc(NC(=O)c4ccc(Cl)cc4)cc3)CC2)cc1`, the growth inhibition in test [1] and in test [4] was 100% (active) in each case. Moreover, the values for the inhibition in test [2] and in test [3] were 39% and 1%, respectively. Besides, the result in test [5], in test [6], in test [7] and in test [8] was inactive.
As for `CCCNCCc1ccc(NS(=O)(=O)c2cccc(-c3ccc(Cl)cc3)c2)cc1`, the growth inhibition is 36% in test [1] and 101% (active) in test [4]. Moreover, the inhibition in test [2] was 36%; in test [3] it was 0%. Further, the result in test [5], in test [6], in test [7] and in test [8] was inactive.
